Sfp PPTase inh = qHTS Assay for Inhibitors of Bacillus subtilis Sfp phosphopantetheinyl transferase (PPTase). 4'-phosphopantetheinyl transferase ffp (Bacillus subtilis), Q9F4F7. Biochemical Sfp PPTase activity, qHTS. Potency, µM, for inactives: largest response in the series, negative = inhibition, actives largely listed as inhibitors. 310,000 compounds, 3.5% hits;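 note: the enzyme is Sfp with the accession as filed and its product quenches rhodamine fluorescence; potency is the fitted concentration of half-maximal effect; 0% = enzyme reaction without inhibitor and -100% = no enzyme wells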
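Sfp 15 nM + cpd, 15 min RT; start w/ rhodamine-CoA 5 uM, BHQ-2-YbbR 12.5 uM (final); 50 mM Hepes pH 7.6, 10 mM MgCl2, 0.01% NP-40, 0.01% BSA; read 525/598 nm at 0 and 30 min.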
Tau fluor counter = Counterscreen qHTS for Inhibitors of Tau Fibril Formation, Fluorescence Polarization; Potency, µM (top dose mostly 57.7 µM), without a hit: at the highest dose activity change, negative = decrease; tau K18 P301L Alexa594 fluorescence, heparin fibrillization; 280,000 compounds, 0.93% hits; note: potency is the fitted concentration of half-maximal effect; nearly all actives have a fitted effect of over 55% in size
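Human tau K18 P301L (15 uM unlabeled, 0.24 uM Alexa 594-labeled) in 100 mM sodium acetate pH 7 with 20 uM heparin, 6 hr at 37 C. ThT 30 uM added, 1 hr ambient; Alexa 594 FP and total fluorescence read at 555/632 nm.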
Tau fibril ThT = qHTS for Inhibitors of Tau Fibril Formation, Thioflavin T Binding; Microtubule-associated protein tau (Homo sapiens), P10636; recombinant tau K18 P301L (four-repeat tau fragment), heparin-induced fibrillization, ThT fluorescence; Potency, µM (doses to about 57.4 µM), for inactives: top-dose activity, negative = inhibition, hits mostly inhibitors; 270,000 compounds, 2.1% hits; AID 1460, 2008; note: potency is the fitted concentration of half-maximal effect; nearly all actives have a fitted effect of over 55% in size
Target sequence (P10636 561-689 P618L limits assumed): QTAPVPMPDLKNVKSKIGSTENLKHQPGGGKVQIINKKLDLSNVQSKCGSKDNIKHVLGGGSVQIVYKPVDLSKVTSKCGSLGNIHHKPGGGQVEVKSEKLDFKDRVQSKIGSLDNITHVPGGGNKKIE
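Heparin-induced fibrillization of the P301L-mutant K18 repeat-domain fragment of human tau was followed by ThT binding in quantitative high-throughput format.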
FBPA coupling cs = qHTS Assay for Inhibitors of Fructose-1,6-bisphosphate Aldolase from Giardia Lamblia: Coupling assay counterscreen | coupling enzyme system counterscreen, AmpLite Red fluorescence | activity change, negative = inhibition, % at 58.2 µM, hits read low | 290,000 compounds, 0.67% hits; in the data active = activity change below about -30%
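Final compound at 57.5 uM, incubated 10 min at RT with coupling enzyme reagent (glyceraldehyde-3-phosphate), then 20 min with substrate and AmpLite Red detection. Fluorescence read at 525/598 nm; tests interference with the coupling assay, not aldolase inhibition.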
G9a inh = qHTS Assay for Inhibitors of Histone Lysine Methyltransferase G9a; G9a H3K9 monomethylation, AlphaScreen, 2 h; Potency, µM (titrated, usually from 102 µM), for the others: top-dose activity, negative = inhibition, hits mostly inhibitors; 350,000 compounds, 8.8% hits; note: potency is the fitted concentration of half-maximal effect; nearly all actives have a fitted effect of over 75% in size
Target sequence (Q96KQ7 913-1193 limits assumed): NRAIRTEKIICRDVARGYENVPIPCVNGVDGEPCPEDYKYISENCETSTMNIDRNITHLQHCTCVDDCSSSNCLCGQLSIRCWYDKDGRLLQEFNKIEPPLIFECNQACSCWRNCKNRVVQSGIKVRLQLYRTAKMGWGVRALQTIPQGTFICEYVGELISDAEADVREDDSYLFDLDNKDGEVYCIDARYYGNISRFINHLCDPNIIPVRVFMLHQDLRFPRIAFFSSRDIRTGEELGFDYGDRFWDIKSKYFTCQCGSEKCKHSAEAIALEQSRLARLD
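Quantitative HTS format: methyltransferase activity on a biotin-tagged H3K9 peptide is measured by AlphaScreen, using a rabbit anti-monomethyl-H3K9 antibody with streptavidin donor and anti-IgG acceptor beads. Final levels are 20 nM enzyme, 500 nM peptide, 20 uM SAM; 2 h RT.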
Tau FP inhib = qHTS for Inhibitors of Tau Fibril Formation, Fluorescence Polarization. K18 P301L tau heparin fibrillization, Alexa594 FP, 6 h. Potency, µM (series often up to 57.7 µM), without a hit: at the top dose activity, negative = inhibition, actives largely listed as inhibitors. 280,000 compounds, 0.39% hits; note: potency is the fitted concentration of half-maximal effect; nearly all actives have a fitted effect of over 55% in size
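K18 P301L tau (15 uM unlabeled/0.24 uM Alexa 594-labeled, final) + compound + heparin 20 uM final; 100 mM NaOAc pH 7; 6 hr 37 C; ThT 30 uM final added, 1 hr RT; FP ex 555/em 632 nm.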
An asterisk follows results filed as active; ? = inconclusive; · = no result shown; ! = not active in a repeat; [ ] = dose if it differs, or a comment. Only some compounds are listed: those with a hit (about 11% of all), similar ones and a draw of the others. Unless noted, calls come from the whole dose curve; as a rule, active = well fitted curve in the direction sought with a large enough effect; inconclusive = small, poorly fitted or top-dose-only effect, or another doubt; inactive = no such curve, though single readings can be large; an effect the other way counts as inactive or inconclusive. Unless noted, % is set by controls: 0 for no effect and ±100 for the full control effect.

SMILES	Sfp PPTase inh	Tau fluor counter	Tau fibril ThT	FBPA coupling cs	G9a inh	Tau FP inhib
Cc1cccc(NCC(=O)N/N=C\c2cccc(Oc3ccccc3)c2)c1	1.5%	?	?	0.5	-2.9%[59 µM]	?
COc1cccc(CNc2sc3c(c2C(=O)Nc2ccc(OC)cc2OC)CCC3)c1	·	-25.9%	?	·	12.6µM*	-4.3%
CN(C)C=Nc1nc2ccccc2nc1N1CCCC1	-28.2%	-1.0%	?	1.4	44.7µM*	-6.0%
Cc1ccc(Sc2ccc(/C=C3/C(=O)NN(c4ccccc4)C3=O)o2)cc1	-4.6%	?	12.6µM*	2.2	-24.1%[59 µM]	-13.0%
COc1ccccc1C(CCN(Cc1ccccc1)C(C)=O)c1ccco1 (centres undefined)	56.2µM*	-8.1%	-14.1%	6.4	20.7%[12.7 µM]	7.0%
CCN(CC)S(=O)(=O)c1ccc(C)c(NC(=O)CN2CCN(Cc3ccccc3)CC2)c1	79.4µM*	-1.9%	0.4%	1.0	?	1.2%
Cc1cccc(NC(=O)C2CCCN(S(=O)(=O)c3c(C)[nH]c(=O)[nH]c3=O)C2)c1C (centres undefined)	·	0.7%	-8.1%	·	-25.6%[59 µM]	3.7%
Cc1cc([N+](=O)[O-])ccc1N	·	·	·	·	-49.3%	·
N#C/C(=C\c1ccc([N+](=O)[O-])o1)c1nc2ccccc2[nH]1	6.8%	11.2µM*[quencher]	7.08µM*	-0.4	-22.4%	?
COc1ccc(CN(C)Cc2c(O)ccc3ccccc23)cc1	-3.1%	·	·	-6.4	17.8µM*	·
CC1CCCC(C)N1S(=O)(=O)c1ccc(NC(=O)CNCC2CCCO2)cc1 (centres undefined)	-2.0%	-15.4%	-13.0%	0.5	8.91µM*	-7.9%
CN(CC(=O)Nc1ccc(F)cc1)C(=O)CSc1ncccn1	·	·	·	·	-9.7%	·
C=CCN1C=C/C(=C\C=C(C#N)C#N)c2ccccc21	-0.2%	-1.3%	?	-1.5	?	6.0%
COc1cccc(-c2nn(-c3ccccc3)cc2C(=O)n2nnc3ccccc32)c1	-5.9%	-12.7%	-18.1%	3.5	24.8%	0.3%
CCOC(=O)N1CCC(N2Cc3cccc(C(=O)Nc4ccc(OC)c(OC)c4)c3C2=O)CC1	-3.9%	-12.5%	?	6.3	-20.5%	9.7%
CCc1ccc(OC(C)c2nnc(SCC(=O)Nc3ncccc3C)n2C)cc1 (centres undefined)	3.3%	-16.1%	-13.7%	4.3	11.2µM*	-6.0%
Cc1ccc2cccc(S(=O)(=O)N3CCCc4ccccc43)c2n1	17.9%	-26.8%	-9.5%	-29.7	-2.1%	-6.8%
COc1ccc(N2CCN(C(=O)CN3C(=O)NC(c4ccc(OC)cc4)(c4ccc(OC)cc4)C3=O)CC2)cc1	1.2%	·	·	·	·	·
COc1ccccc1-n1c(-c2ccccc2)n[nH]c1=S	70.8µM*	-3.4%	-4.5%	0.9	·	-6.3%
O=C(CSc1n[nH]c(-c2ccccc2)n1)c1ccc(O)c(O)c1	-14.2%	-17.5%	?	-9.7	7.94µM*	2.4%
CCOc1ccc(CNS(=O)(=O)c2cccs2)cc1OCC	11.3%	·	·	-1.0	·	·
COC(=O)C1=C(C)NC(=O)/C1=C\c1cc(C)n(-c2cc(C)cc(C)c2)c1C	-12.4%	?	20µM*	0.1	-14.7%[12.7 µM]	1.1%
O=C1/C(=C/c2cccs2)SC(=S)N1NS(=O)(=O)c1ccccc1	-7.4%	-20.8%	17.8µM*	10.9	?	-10.1%
COc1cc(CC(=O)Nc2ccc(S(=O)(=O)N(C)C)cc2)cc(OC)c1OC	-28.0%	-12.7%	-4.6%	-1.4	50.1µM*	-4.2%
COc1ccc(/C=N/c2oc(C)c(C)c2C#N)c(OC)c1	-5.0%	-13.3%	?	-7.2	50.1µM*	-7.1%
SMILES	Sfp PPTase inh	Tau fluor counter	Tau fibril ThT	FBPA coupling cs	G9a inh	Tau FP inhib
O=C1C(=Cc2ccc(Br)o2)C(=O)c2ccccc21	56.2µM*	?	6.31µM*	1.3	20µM*	?
Cc1c(C(=O)N2CCN(Cc3ccccc3)CC2)oc2c1C(=O)CC(C)(C)C2	-27.9%	·	·	·	35.5µM*	·
COC(=O)N1[C@H](C)C=C[C@]1(Cc1ccccc1)C(=O)NCc1ccc(N(C)C)cc1	-0.9%	-22.6%	-17.9%	-2.3	·	-9.7%
CC(=O)N1CCC(N(CCN2CCOCC2)C(=S)Nc2ccc(C)c(C)c2)CC1	13.6%	-9.4%	-9.5%	1.4	-2.1%[59 µM]	5.0%
CCOC(=O)c1c(C(=O)OCC)c(C)n(N2C(=O)CSC2=S)c1C	15.8µM*	-5.7%	-17.8%	17.6	-34.9%[59 µM]	1.2%
Cc1cc2c(C)cc(=O)[nH]c2cc1NC(=O)CCl	11.6%	-8.6%	-17.1%	3.0	?	-3.8%
CCC/C(=N\NC(=O)c1ccc(OC)c(OC)c1)c1ccccc1	7.7%	0.8%	-5.7%	-0.2	79.4µM*	-4.0%
CCCCCCCCCCCCC/C=C/[C@@H](O)[C@H](CO)NC(=O)CCCCCCCCCCCCCCC	-4.3%	4.7%	0.6%	2.0	-0.5%[59 µM]	-2.6%
O=C(O)c1ccc(N2CCN(C(c3ccccc3)c3ccccc3)CC2)c([N+](=O)[O-])c1	5.1%	·	·	12.7	31.6µM*	·
Cc1ccccc1N1C(=O)CC2(CCCC2)CC1=O	23.2%	-0.6%	1.4%	1.3	-11.0%[59 µM]	7.8%
c1ccc(COc2ccc(OCCCCN3CCCCC3)cc2)cc1	-32.5%	-5.1%	-10.4%	4.0	8.91µM*	7.3%
CC(=O)N1CCCc2cc(S(=O)(=O)N(C)CC(=O)Nc3ccc(Cl)cc3C)ccc21	·	-5.2%	1.3%	·	20.0%[59 µM]	-9.0%
CCOC(=O)c1c(NC(=O)c2cc(C(C)C)on2)sc(C(C)=O)c1C	3.9%	-20.8%	-13.7%	-1.1	7.94µM*!	-4.9%
Cc1ccc(S(=O)(=O)c2nc(-c3ccco3)oc2SCC(C)C)cc1	·	?	?	·	?	-15.0%
Nc1ccc(S(N)(=O)=O)cc1N	10.4%	?	12.6µM*	-27.8	-42.5%[59 µM]	-17.1%
CCOCCCNc1nc2c(C)cccn2c(=O)c1/C=C1\SC(=S)N(C(C)CC)C1=O (centres undefined)	2.6%	-0.7%	?	-7.2	-5.6%	22.4µM*
COc1cccc(CN2CCCC(C(=O)N3CCCCC3)C2)c1OC (centres undefined)	?	-6.4%	-0.7%	-3.1	9.1%[2.33 µM]	-4.4%
COc1ccccc1NC(=O)c1ccc(-n2ccnc2)c([N+](=O)[O-])c1	3.3%	·	·	-4.5	-1.2%[2.33 µM]	·
FC(F)(F)c1ccc2c(c1)[nH]c(=S)n2C1CC1	?	-12.1%	-4.7%	-0.4	?	5.8%

From PubChem BioAssay
